High-throughput results: PubChem BioAssay, Broad Institute
Sampled rows, rich in hits. Any-hit rate of the full collection: about 1.4%.
GSIS activator – GLuc luminescence reporter in INS-1E cells, primary screen for activators of glucose-dependent secretion of insulin; activation, % at 16.6 µM; INS-1E GLuc reporter insulin secretion, 2-3 h; actives 0.61% (n = 370,000);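 active = lowest replicate activation of at least 40%, so every replicate reaches that level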;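 note: 0% = median of neutral control wells and 100% = median of IBMX positive control wells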
RAD52 anneal inh – blocks human RAD52 DNA annealing. P43351. recombinant RAD52 DNA annealing, FRET fluorescence. inhibition, % at 18.7 µM. actives 0.46% (n = 360,000);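 active = every replicate showing at least 50% inhibition; inconclusive = mean inhibition at least 50% but not in every replicate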
AF4-AF9 inh – blocks AF4 peptide binding to human AF9; P42568; AlphaScreen, biotin-AF4 peptide binding to FLAG-AF9; inhibition, % at 10 µM; actives 0.47% (n = 350,000); AID 651704;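 active = every replicate reaching a set inhibition limit, whatever the replicate mean, cut at about 25% in these data; inconclusive = mean inhibition reaches that limit but some replicates miss it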;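 note: 0% = plate neutral control median and 100% = total signal loss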
ERAP1 HTS inh – ERAP1 (human) enzyme inhibition. inhibition, % at 10.7 µM. Q9NZ08. recombinant ERAP1, Leu-AMC fluorescence, 60 min. actives 0.15% (n = 340,000). AID 652197;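 active = mean replicate inhibition of at least 30%, or all replicates individually reaching that 30% level; inactive = mean below 30% and not every replicate reaching it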;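 note: 0% = neutral control wells and 100% = L-leucinethiol positive control wells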
Target sequence (Q9NZ08 whole entry, looked up): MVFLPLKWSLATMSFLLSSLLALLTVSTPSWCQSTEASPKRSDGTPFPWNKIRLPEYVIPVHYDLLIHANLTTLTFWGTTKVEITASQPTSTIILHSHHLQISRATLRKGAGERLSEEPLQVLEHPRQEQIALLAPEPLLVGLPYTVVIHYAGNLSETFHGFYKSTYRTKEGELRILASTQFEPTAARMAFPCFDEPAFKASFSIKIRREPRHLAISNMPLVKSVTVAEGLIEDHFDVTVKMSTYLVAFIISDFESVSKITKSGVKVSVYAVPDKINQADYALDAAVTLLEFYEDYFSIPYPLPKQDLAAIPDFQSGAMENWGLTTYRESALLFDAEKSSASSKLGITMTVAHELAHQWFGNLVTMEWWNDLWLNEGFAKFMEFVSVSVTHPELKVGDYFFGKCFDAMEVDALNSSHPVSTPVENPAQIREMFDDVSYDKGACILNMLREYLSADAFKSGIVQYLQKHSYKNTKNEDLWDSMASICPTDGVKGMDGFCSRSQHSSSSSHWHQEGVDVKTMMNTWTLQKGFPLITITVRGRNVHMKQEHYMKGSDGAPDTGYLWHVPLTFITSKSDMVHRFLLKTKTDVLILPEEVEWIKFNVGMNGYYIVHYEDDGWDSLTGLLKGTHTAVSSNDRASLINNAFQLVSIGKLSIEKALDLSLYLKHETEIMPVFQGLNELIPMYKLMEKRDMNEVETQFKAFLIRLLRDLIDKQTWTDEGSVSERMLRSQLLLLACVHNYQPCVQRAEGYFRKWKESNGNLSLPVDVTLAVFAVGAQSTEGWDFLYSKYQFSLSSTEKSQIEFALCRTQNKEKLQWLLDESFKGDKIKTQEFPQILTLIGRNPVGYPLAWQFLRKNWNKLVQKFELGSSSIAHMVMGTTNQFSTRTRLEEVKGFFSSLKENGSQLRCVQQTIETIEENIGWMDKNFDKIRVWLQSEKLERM
RAD54 branch – inhibitors of human RAD54 branch migration. Q92698. inhibition, % at 10.4 µM. actives 0.14% (n = 360,000). RAD54 Holliday junction branch migration, FAM/BHQ fluorescence. AID 602329;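 active = mean normalized replicate activity at least 40 and at least half of replicates scoring 40 or more; inconclusive = only one of the two criteria met; inactive = mean below 40 and under half of replicates reaching 40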;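 note: 0% = median of neutral control wells and 100% = median of positive control wells; inhibitors cause a drop in the FAM fluorescence signal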
PGC1a acetyl inh – PGC1a acetylation modulation, inhibitor mode. inhibition, % at 15.6 µM. actives 0.17% (n = 350,000). U2OS PGC1a acetylation, AlphaScreen anti-acetyl-lysine; with virally co-expressed GCN5 acetyltransferase;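 active = every replicate shows inhibition of at least 40%; inconclusive = mean inhibition at least 40% but some replicate below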;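 note: 0% = neutral control wells and 100% = positive control wells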
Rad54 DNA ctr – binds DNA, flagging false Rad54 inhibitor hits | AC50, µM (titrated, usually from 35 µM), for inactives: at the top dose activity change, negative = DNA binding | Acridine orange-DNA displacement, fluorescence polarization, 20 min | actives 8% (n = 460) | AID 651673 | shares compounds with RAD54 branch;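 active = signal drop giving an AC50 within twice the top valid tested concentration of each sample, actives reach about 35 µM in these data; inactive = activity opposite to expected, plus the rest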;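 note: polarization loss reports compound binding to salmon sperm DNA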
* marks the source's active call; other numbers are inactive results; i = inactive; ? = inconclusive; nt = no result shown.

SMILES	GSIS activator	RAD52 anneal inh	AF4-AF9 inh	ERAP1 HTS inh	RAD54 branch	PGC1a acetyl inh	Rad54 DNA ctr
CCCC(=O)Nc1ccc2c(c1)OC[C@@H](C)N(Cc1cncnc1)C[C@@H](C)[C@H](OC)CN(C)C2=O	-2	nt	nt	nt	nt	nt	nt
OCCN1CCN(c2ncnc3c2sc2nc(N4CCOCC4)c4c(c23)CCC4)CC1	-13	15	-5	-6	53*	-37	-8%
COc1ccccc1-c1cc(C(F)(F)F)nc(S(=O)(=O)CCCC(=O)Nc2cc(C)on2)n1	nt	nt	nt	nt	9	16	nt
Nc1c(C(=O)NCCN2CCOCC2)c2nc3ccccc3nc2n1-c1ccc2c(c1)OCO2	2	nt	nt	nt	?	-3	11%
NC(COCc1ccccc1)c1csc(Nc2nncc3ccccc23)n1 (stereo not drawn)	nt	-44	2	1	1	-1	nt
COCC#Cc1ccc([C@@H]2[C@@H](CO)N3CCCCN(C(=O)CN(C)C)C[C@@H]23)cc1	4	-10	-2	1	8	10	nt
COC(=O)C1=C(C)N(Cc2ccc(C(F)(F)F)cc2)C(=NCc2ccccc2)NC1c1cccc(Cl)c1 (stereo not drawn)	nt	-36	0	-1	nt	nt	nt
N#Cc1ccc(-c2ccc([C@H]3[C@H]4CN(C(=O)C5CCCC5)CC(=O)N4[C@H]3CO)cc2)cc1	-19	10	1	0	nt	-16	nt
c1ccc2c(c1)oc1c(Nc3ccc(CN4CCOCC4)cc3)ncnc12	nt	nt	nt	nt	54*	-8	-23%
Cc1ccccc1-n1c(=O)n(Cc2ccc(C(=O)O)cc2)c(=O)c2[nH]cnc21	6	-6	-1	3	-7	6	nt
CCCC(=O)Nc1ccc2c(c1)C(=O)N(C)C[C@@H](OC)[C@@H](C)CN(CCC(F)(F)F)[C@@H](C)CO2	-4	-5	9	4	-12	-11	nt
CCOC(=O)c1cnc2ccc(C)cc2c1NCCN1CCOCC1	6	4	-3	1	?	-9	-16%
c1csc(CNc2ncnc3ccc(-c4ccc5c(c4)OCO5)cc23)c1	nt	-11	0	1	-1	-21	nt
COc1ccc(/C=C/C(=O)NC(=S)Nc2ccccc2)cc1OC	15	-20	-3	0	9	nt	nt
CCC(=O)Nc1ccc2c(c1)C(=O)N(C)[C@H]1CC[C@@H](CC(=O)N3CCc4ccccc4C3)O[C@H]1CO2	-5	nt	nt	nt	nt	1	nt
Cc1ccc2nc3c(c(N)c2c1)CCN3c1ccccc1	nt	nt	nt	nt	53*	-7	-13%
CSc1nc(SCC(N)=O)c2c3c(sc2n1)CN(C)CC3	44	nt	nt	nt	59*	0	3%
CCOC(=O)Nc1c2ccccc2nc2ccccc12	16	16	7	-41	57*	nt	-13%
CO[C@@H]1CN(C)C(=O)c2ccc(NC(C)=O)cc2OC[C@@H](C)N(S(=O)(=O)c2cn(C)cn2)C[C@@H]1C	2	-2	-1	0	3	-17	nt
COc1ccc(OCC(=O)Nc2ccc(S(=O)(=O)Nc3cc(C)on3)cc2)cc1	-4	-12	-2	1	-9	-1	nt
COC(=O)C1=C(C)N(Cc2cccc(C(F)(F)F)c2)C(=NCc2ccc(C(F)(F)F)cc2)NC1c1ccc(Cl)cc1 (stereo not drawn)	nt	6	3	-3	nt	nt	nt
C[C@@H]1CC=CCCNC(=O)[C@H](C)N(C)C(=O)c2ccccc2O1 (mixture of isomers)	-2	nt	nt	nt	nt	nt	nt
CCCNc1nc2nc3ccccn3c(=O)c2cc1C(=O)NCCN1CCOCC1	11	39	-1	58*	?	-24	-12%
COc1ccc(Nc2nc(N3CCCCC3)nc3ccccc23)c(OC)c1	-28	nt	nt	nt	55*	-10	9%
COCC(=O)N(C)C[C@@H]1Oc2cc(C#CC3CCCC3)ccc2S(=O)(=O)N([C@H](C)CO)C[C@H]1C	-12	nt	nt	nt	nt	3	nt
SMILES	GSIS activator	RAD52 anneal inh	AF4-AF9 inh	ERAP1 HTS inh	RAD54 branch	PGC1a acetyl inh	Rad54 DNA ctr
Cc1ccc2c(c1)c1c(n2CC(O)CNC(CO)(CO)CO)CCCC1 (stereo not drawn)	-3	-16	?	nt	6	nt	nt
CCNC(=O)c1cc2c(=O)n3cccc(C)c3nc2n(CCc2ccccc2)c1=N	nt	nt	nt	nt	50*	nt	0%
C[C@@H]1CN([C@H](C)CO)C(=O)CCCn2cc(nn2)CO[C@H]1CN(C)Cc1ccc(C(=O)O)cc1	9	2	2	-1	nt	3	nt
CCC(=O)N1[C@H](CO)[C@@H](c2ccccc2)C12CN(Cc1nccs1)C2	-8	-16	-2	2	nt	-8	nt
CCOC(=O)c1cnc2c(C)c(Cl)ccc2c1NCCCN1CCOCC1	8	3	0	2	60*	-11	i
NC1CCN(c2c(F)cc3c(=O)c(C(=O)O)cn(C4CC4)c3c2Cl)C1 (stereo not drawn)	7	-10	-7	-21	?	9	8%
Cc1nc2nc(C)c(C)nc2nc1C	7	-3	-57	0	56*	-9	10%
CC(C)(C)c1cc(=O)n2[nH]c(N)nc2n1	10	-3	-1	15	nt	-5	nt
CO[C@H]1CN(C)C(=O)c2cc(NS(=O)(=O)CC(F)(F)F)ccc2OC[C@H](C)N(Cc2cccnc2)C[C@@H]1C	2	-4	2	0	3	-4	nt
NCc1csc(Nc2nncc3ccccc23)n1	nt	30	8	2	75*	2	-8%
CCOc1cc(CNCCO)cc(Br)c1OCc1ccccc1Cl	nt	nt	nt	nt	8	-57	nt
Cc1noc(C)c1S(=O)(=O)Nc1ccc2c(c1)C(=O)N([C@@H](C)CO)C[C@@H](C)[C@@H](CN(C)C(=O)Nc1ccccc1)OCCCC[C@@H](C)O2	-30	-2	-3	2	-2	0	nt
CO[C@@H]1CN(C)C(=O)c2ccc(NC(=O)c3ccccc3)cc2OC[C@@H](C)N(C(=O)CN(C)C)C[C@H]1C	9	-6	-4	-5	-1	-11	nt
CO[C@@H]1CN(C)C(=O)c2ccc(NS(=O)(=O)c3ccccc3)cc2OC[C@@H](C)N(Cc2cccnc2)C[C@@H]1C	-11	1	-1	nt	-7	2	nt
CCC(=O)N1CCC2(CC1)CN(C(=O)Nc1ccccc1F)[C@@H](CO)c1[nH]c3cc(OC)ccc3c12	-14	nt	1	nt	nt	-4	nt
Cc1cccn2c(=O)c3cc(C(=O)NCc4ccccc4)c(=N)n(CCCN4CCOCC4)c3nc12	18	32	6	-54	61*	4	-15%
Cc1cc(NCCCN(C)C)n2c(nc3ccccc32)c1C#N	-5	46	-1	-65	70*	-9	-13%
CC1CCCCN1CCNC(=O)c1cc2c(=O)n(C)c3ccccc3c2n1C (stereo not drawn)	5	-2	1	nt	57*	4	-23%
C[C@@H]1CN([C@@H](C)CO)C(=O)c2cc(NC(=O)C3CC3)ccc2O[C@H]1CN(C)Cc1ccc(C(=O)O)cc1	17	-2	-4	-1	2	-2	nt
Cc1cccn2c(=O)c3cc(C(=O)NCCc4ccccc4)c(=N)n(CCCn4ccnc4)c3nc12	nt	nt	nt	nt	52*	-11	-4%
